A selection: hits, their analogues and other compounds. The true share with any hit is near 4.1%.
MIN6 prolif: inducers of beta-cell replication in MIN6 cells | MIN6 cells proliferation, ATPlite luminescence, 48 h; cells starved in 0.2% serum; 100% = growth in 10% serum | proliferation, % at 10 µM | 330,000 compounds, 0.29% hits | AID 2380;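 active means compounds whose signal lies at least 3.5 SD above the mean of all wells on their plate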;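 further: 0% = DMSO-treated cells in low-serum medium and 100% = 10% serum control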
pCIP destab: p/CIP protein destabilization | F442A p/CIP-EGFP cells, EGFP fluorescence, 16 h | decrease of EGFP signal, % at 10 µM | 290,000 compounds, 0.01% hits;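 active means EGFP signal decrease of at least 30% at 10 µM or well 3 SD below plate mean, unless failing retest; inactive means the rest, including hits failing retest or dose response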
MPTP inh: blocks calcium-induced mitochondrial swelling | inhibition, % at 10 µM | 360,000 compounds, 1.4% hits | isolated mouse mitochondria, Ca2+ swelling absorbance, 30 min | AID 602449;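 active means inhibition of 50% or more, scaled per plate between neutral and stimulator controls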;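 further: 0% = DMSO wells given calcium and 100% = 1 mM EGTA wells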
FAS-TE inh: blocks the thioesterase domain of human fatty acid synthase | P49327 | recombinant FAS-TE, OMFH fluorogenic substrate, fluorescence endpoint | inhibition, % at 15 µM | 360,000 compounds, 0.67% hits | AID 602261;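 active means compounds whose normalised, plate-corrected inhibition of enzyme fluorescence in the single-dose primary screen is 50% or more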;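 further: 0% = DMSO with enzyme and 100% = substrate without enzyme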
GRIN3A LBD mod: NR3A (human) ligand-binding domain modulation | Tm shift relative to glycine control, % at 25 µM | 340,000 compounds, 2.5% hits | AID 1259313 | NR3A LBD differential scanning fluorimetry, Tm shift; 0% = protein alone, 100% = glycine-bound protein;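 active means melting temperature shift of at least 10% of the positive control shift, at one fixed dose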
Rh123 counter: membrane potential counter-screen of mitochondrial pore inhibitors | shares compounds with MPTP inh | isolated mitochondria, Rhodamine 123 fluorescence | inhibition, % at 10 µM | 5,000 compounds, 78% hits | AID 624504; in the data active means inhibition above about 22%;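 further: 0% = DMSO vehicle and 100% = positive control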
MPTP abs DR: MPTP inhibition, dose response swelling confirmation; shares compounds with MPTP inh; isolated mitochondria swelling, absorbance; IC50, µM; 780 compounds, 58% hits; in the data active means IC50 below about 20 µM
MPTP counter DR: active in counter-screen for permeability transition pore inhibitors | shares compounds with MPTP inh | 780 compounds, 49% hits | isolated mitochondria counterscreen, fluorescence read-out | IC50, µM | AID 651564; in the data active means IC50 below about 80 µM
Active calls of the source: *; i = inactive; nt = not tested or not shown.

SMILES | MIN6 prolif | pCIP destab | MPTP inh | FAS-TE inh | GRIN3A LBD mod | Rh123 counter | others
CN(CCc1ccccc1)C(=O)c1ccc(NC(=O)Cc2cccc(NC(=O)C3CCN(C(=O)c4ccccc4)CC3)c2)cc1 | nt | nt | -0.7 | -3.0 | 0.3 | nt
CCc1nonc1NC(=O)c1oc2ccc(F)cc2c1C | 0.4 | 1.9 | -0.9 | -2.8 | -1.9 | nt
Cc1ccccc1-c1cc2nc(NCc3ccc(N(C)C)cc3)n(C)c(=O)c2s1 | nt | nt | 2.1 | 17.0 | nt | nt
Cc1ccc(S(=O)(=O)Nc2cc(NC(=O)CN3CCOCC3)ccc2Cl)cc1 | -0.2 | -11.4 | -1.1 | -8.7 | 1.9 | nt
CCN(CC)c1ncnc2c1ncn2[C@H]1CN(Cc2ccccc2)C[C@@H](CO)O1 | nt | nt | -0.7 | -4.2 | nt | nt
Cc1snc(S(=O)(=O)/C(C#N)=N/Nc2ccc(C(F)(F)F)cc2)c1C#N | -4.7 | 5.4 | 90.5* | 18.4 | 24.0* | 103.1*
O=C(Nc1ccc(F)cc1)Nc1nnc(-c2ccncc2)s1 | -4.4 | -17.1 | 90.7* | -2.5 | 2.2 | 89.0*
S=C(NCc1ccc(Cl)cc1)Nc1ccccc1 | -4.5 | -3.5 | 65.0* | 14.8 | -6.5 | 92.6*
C/C(=N/Nc1ccc([N+](=O)[O-])cc1)c1ccc(C)cc1C | -5.8 | -3.5 | 65.0* | 48.1 | 23.6* | 60.5*
O=C(NCCc1ccc(Cl)cc1)C(=O)c1c[nH]c2ccccc12 | 1.1 | -6.6 | 4.7 | -0.7 | -25.4 | nt
COc1ccc(Cn2c(C)c(C)c(C#N)c2NC(=O)Nc2cccc(Cl)c2)cc1 | 0.0 | -9.5 | 73.7* | -8.7 | -3.9 | 70.4*
CN1CCN(CCCC(=O)c2ccc(C3CCCC3)cc2)CC1 | 0.0 | -6.7 | 78.7* | -11.2 | 0.3 | -1.6 | MPTP abs DR=5.91*;MPTP counter DR=19*
CCNC(=O)C1(C)CCN(C(=O)c2cccs2)C1 (stereo not given) | nt | nt | -0.7 | -9.8 | nt | nt
CC1CCCC(NC(=S)Nc2ccc(SC(F)F)cc2)C1C (stereo not given) | -4.1 | 4.2 | 103.1* | 15.9 | 5.6 | 97.2*
O=C(Nc1csc([N+](=O)[O-])c1)Nc1c(Cl)cccc1Cl | -0.9 | -4.3 | 67.2* | -3.0 | -0.7 | 87.5*
COc1ccc(C(C)=O)cc1CN1C(=O)C(C)ON=C1c1cccc(C(F)(F)F)c1 (stereo not given) | nt | nt | -2.1 | 5.7 | nt | nt
O=[N+]([O-])c1ccc(O)c(Nc2ncnc3ccc(Br)cc23)c1 | -5.6 | -10.0 | 102.5* | -1.1 | 2.1 | 85.1*
Oc1c(Br)cc(Br)cc1/C=N/NC(=S)N[C@H]1CC2C=CC1C2 (stereo not given in full) | -4.0 | 3.0 | 84.3* | 36.1 | 14.1* | 58.3*
C=CCNCCCCOc1ccc(Br)cc1C | 0.0 | 6.3 | 71.4* | -9.1 | 1.9 | -4.1 | MPTP abs DR=8.32*;MPTP counter DR=>80
CCCCCn1c(N)c(-c2nc3ccccc3s2)c2c([N+](=O)[O-])nn(C)c(=O)c21 | -6.2 | 9.8 | 103.7* | 19.5 | 8.0 | -1.5 | MPTP abs DR=i;MPTP counter DR=<2.5*
Cc1ccc(OCC(=O)N2N=C(C(F)(F)F)CC2(O)C(C)(C)C)cc1C (stereo not given) | -2.9 | -7.0 | 78.9* | 13.4 | -0.1 | 65.0*
CCCn1c(SCC(=O)Nc2nc3ccccc3s2)nc2c1c(=O)n(C)c(=O)n2C | -0.7 | -7.2 | 84.8* | -1.8 | 3.3 | -0.5 | MPTP abs DR=19.2*;MPTP counter DR=14.5*
N#Cc1ccc(C2=NC(C(F)(F)F)(C(F)(F)F)c3c(n(Cc4ccco4)c(=O)[nH]c3=O)N2)cc1 | -3.8 | -17.4 | 83.9* | 1.6 | 11.8* | 84.2*
COc1cc(C(=O)N(C)C2CCCCC2)cc(OC)c1OC | nt | nt | -2.2 | -2.8 | nt | nt
CC12CCC(=O)C=C1CCC1C2CCC2(C)C(c3csc(N)n3)CCC12 (stereo not given) | nt | nt | 87.4* | -24.9 | -5.8 | 91.8*
SMILES | MIN6 prolif | pCIP destab | MPTP inh | FAS-TE inh | GRIN3A LBD mod | Rh123 counter | others
Cc1[nH]c(=O)[nH]c(=O)c1C=CC(=O)NC(CO)CS(=O)Cc1ccccc1 (stereo not given) | nt | nt | 1.9 | -11.2 | nt | nt
CCc1nc2ccc(C(=O)Nc3ccc(OC)c(OC)c3)cn2c1N(C)CCC(C)C | nt | nt | -0.5 | 9.3 | nt | nt
Cc1cnc(NC(=O)Nc2ccc(Cl)cc2)s1 | -5.4 | -8.7 | 82.3* | 7.8 | 25.5* | 86.0*
CCCCC[C@@H](C)N1C[C@@H](COCc2ccccc2)Oc2cc(N3CCC[C@H]3COC)ccc2S1(=O)=O | nt | nt | -0.1 | 19.5 | nt | nt
CCc1cccc(C)c1NC(=O)CSc1nnc(-c2cc3cc(Br)ccc3o2)n1CC | -5.2 | -2.2 | 92.4* | 12.2 | -4.4 | 84.1*
Cc1cccc(N(Cc2ccccc2)C(=O)CCl)c1 | nt | -2.7 | -1.7 | 6.0 | -0.6 | nt
O=C1NC(=S)S/C1=C\c1ccc(SCc2ccccc2)o1 | nt | -2.5 | 78.4* | 22.0 | -5.0 | 62.3*
Cc1cccc(C)c1NC(=O)C(c1ccnc2ccccc12)n1c(=O)c(-c2ccccc2)nc2ccccc21 (stereo not given) | nt | nt | 2.5 | nt | nt | nt
CCNC(=O)N(CC)C[C@H]1N[C@@](Cc2ccccc2)(C(=O)OC)[C@H]2C(=O)N(C)C(=O)[C@@H]12 | 2.2 | nt | -0.1 | -10.8 | -2.4 | nt
CCOC(=O)[C@]12CCC=C1N(Cc1ccc3c(c1)OCO3)C(=O)[C@H](CC(=O)NCCC(C)C)C2 | nt | nt | 1.0 | -2.1 | nt | nt
Cc1c(C(=O)N/N=C/c2cccnc2)sc(=S)n1C | 0.0 | 0.7 | 1.1 | -6.6 | -7.5 | nt
COc1cccc(-c2cnc3c(NC(C)=O)cc(-c4ccccc4OC)cn23)c1 | nt | nt | -1.2 | 14.4 | nt | nt
O=C(Nc1ccc(F)cc1)Nc1nnc(COc2ccccc2F)s1 | -6.2 | 12.4 | 83.0* | 2.5 | 36.5* | 82.9*
COc1ccc(C2=Cc3ccc(OC(C)=O)cc3OC2)cc1 | nt | nt | 1.5 | -3.9 | 5.3 | nt
C=CCN(C(=O)Nc1ccc(Cl)cc1)C1CC(=O)N(c2ccc(OC)cc2)C1=O (stereo not given) | -0.5 | -4.5 | -0.4 | 7.0 | 1.3 | nt
S=C(NCc1ccccc1)NCc1ccc(CNC(=S)NCc2ccccc2)cc1 | -4.2 | 3.2 | 78.6* | 6.9 | 19.9* | 90.2*
O=C(NCc1ccccc1)c1cc(-c2cccc(O)c2)on1 | -2.3 | -16.9 | 112.6* | -2.2 | -6.5 | 15.7 | MPTP abs DR=4.28*;MPTP counter DR=18.6*
O=c1oc2ccccc2c(Nc2cccc3ccccc23)c1[N+](=O)[O-] | 0.0 | 5.5 | 66.8* | -3.6 | 0.5 | 79.5*
C(=C\c1ccccc1)/CN1CCN(C(c2cc3ccccc3o2)c2nnnn2-c2ccc3c(c2)OCCO3)CC1 (stereo not given) | nt | nt | 1.8 | 36.4 | nt | nt
CCCn1cc(CN2CCCC(C(=O)c3ccc4c(c3)OCO4)C2)c(C)n1 (stereo not given) | 5.1 | -3.6 | 2.2 | -6.6 | 3.8 | nt
